Measured values reported in PubChem BioAssay (NCATS).
Results filed as inconclusive are left out. Active and inactive are the calls of the source. Unless noted, the call rests on the fitted dose curve; in most records, active means well fitted curve in the direction sought with a large enough effect; inconclusive means small, poorly fitted or top-dose-only effect, or another doubt; inactive means no such curve, though single readings can be large; an effect the other way counts as inactive or inconclusive.

Experiments:
[1] = qHTS for differential inhibitors of proliferation of Plasmodium falciparum line 3D7 (AID 1876);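 further: parasite growth measured after three days of culture; 0% = vehicle wells and -100% = reference inhibitor wells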
[2] = qHTS for differential inhibitors of proliferation of Plasmodium falciparum line D10 (AID 1877);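 further: parasites grown with compound for 72 h before DNA staining; plate controls were vehicle wells for no effect and reference inhibitor wells for full effect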
[3] = qHTS for differential inhibitors of proliferation of Plasmodium falciparum line Dd2 (AID 1882); conditions: Potency: Plasmodium falciparum Dd2 proliferation inhibition;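 further: series mostly up to about 29 µM; plate controls were DMSO vehicle for no effect and 0.29 µM artemisinin for full effect; nearly all actives have a fitted effect of over 65% in size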
How it was run: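 SYBR Green DNA fluorescence (ex 485, em 535 nm) after overnight lysis quantifies parasite growth; compound exposure lasted 72 h at 37 C on infected red cells at 2.5% hematocrit, 0.3% parasitemia (final). Artemisinin 0.29 uM and vehicle wells define normalization.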

[4] = qHTS for differential inhibitors of proliferation of Plasmodium falciparum line HB3 (AID 1886); conditions: Potency: Plasmodium falciparum HB3 proliferation inhibition;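 further: parasites grown with compound for 72 h before SYBR Green readout; plate controls were vehicle for no effect and reference inhibitor for full effect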
[5] = qHTS Assay for Modulators of Human Peripheral Myelin Protein 22 (PMP22) Expression/Activity (AID 1967; active means well fitted curve in the direction sought with a large enough effect in the signal ratio; the % refers to the signal ratio;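 further: 0% = untreated cells and 100% end not stated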)
How it was run: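 MSC80 mouse Schwann cells stably carrying Pmp22 promoter–green click beetle luciferase plus EF-alpha–red luciferase control were dosed for 24h at 37 °C. Dual-colour luminescence was filter-overlap corrected; %Activity came from green/red ratio versus untreated cells.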

[6] = biological target: Ferritin light chain (Equus caballus) (UniProt P02791); assay: qHTS Validation Assay for Identification of Novel General Anesthetics (AID 2323); further: series mostly up to about 77 µM; on the % scale 0 is the no-effect control and ±100 the full control effect
How it was run: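 Competitive displacement of profluorescent 1-aminoanthracene (1-AMA, 50% saturated solution in PBS) from 10 uM horse-spleen apoferritin. Compounds incubated 10 min at room temperature; fluorescence read at 380 nm excitation/535 nm emission, normalized to free 1-AMA and complex, fitted with four-parameter Hill equation.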

[7] = biological target: ATP-dependent DNA helicase Q1 (Homo sapiens) (UniProt P46063); assay: qHTS Validation Assay for Inhibitors of RecQ-Like Dna Helicase 1 (RECQ1) (AID 2353);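 further: plate controls were DMSO vehicle for no effect and enzyme-free control for full effect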
How it was run: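 RECQ1T1 50 nM; forked duplex (20 bp + 30-nt ss tails) 200 nM, ATP 2 mM final; pH 8.0, 2 mM MgCl2, 2.5 ug/ml poly(dI-dC); 15 min compound preincubation; discontinuous kinetic read over 2 h at RT.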

[8] = biological target: RecQ-like DNA helicase BLM (Homo sapiens) (UniProt P54132); assay: qHTS Validation Assay for Inhibitors of Bloom's syndrome helicase (BLM) (AID 2364);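 further: plate controls were DMSO vehicle for no effect and enzyme-free control for full effect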
How it was run: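 BLM 50 nM in 25 mM Tris-HCl pH 8.0, 5 mM NaCl, 2 mM MgCl2, 1 mM DTT, 0.01% Tween-20, 2.5 ug/ml poly(dI-dC); 15 min cpd preinc, RT. Start: 200 nM forked DNA + 2 mM ATP (final). TAMRA read, 2 reads 2 h apart.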

[9] = Validation screen for small molecules that induce DNA re-replication in MCF 10A normal breast cells (AID 463097); further: 0% is about no effect; nearly all actives have a fitted effect of over 60% in size
How it was run: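 Readout: Hoechst nuclear fluorescence intensity, 405 ex / 500-530 em, by scanning plate imager; re-replication scored as increase in nuclei with elevated DNA content. Cells exposed to compound 48 hr, 37 C, 5% CO2 beforehand.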

[10] = Quantitative high throughput screen for delayed death inhibitors of the malarial parasite plastid, 96 hour incubation (AID 488745);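 further: luciferase-expressing P. falciparum in erythrocytes at 2% hematocrit and 0.1% parasitemia; series mostly up to about 29 µM; on the % scale 0 is the no-effect control and ±100 the full control effect; nearly all actives have a fitted effect of over 70% in size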
How it was run: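 Readout is firefly luciferase luminescence from an integrated reporter in P. falciparum; lower signal marks inhibited growth. Cultures at 2% hematocrit and 0.1% parasitemia were treated with compound across two generations (96 h, 37 C, 5% CO2).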

[11] = Quantitative high throughput screen for delayed death inhibitors of the malarial parasite plastid, 48 hour incubation (AID 488752); further: on the % scale 0 is the no-effect control and ±100 the full control effect; nearly all actives have a fitted effect of over 65% in size
How it was run: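 First, compound was pinned into RPMI 1640 medium containing 0.5% Albumax. Next, reporter-parasite-infected erythrocytes were added to 2% hematocrit and 0.1% parasitemia. After 48 h at 37 C under 5% CO2, luciferase detection reagent was added and luminescence read.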

[12] = biological target: M-phase phosphoprotein 8 (Homo sapiens) (UniProt Q99549); assay: qHTS Validation Assay for Inhibitors for MPP8 Chromodomain Interactions with Methylated Histone Tails (AID 488949);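 further: AlphaScreen signal from MPP8 chromodomain bound to biotinylated H3K9me3 peptide; top concentration of the series differs between compounds; on the % scale 0 is the no-effect control and ±100 the full control effect; nearly all actives have a fitted effect of over 55% in size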
How it was run: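 MPP8 (50 nM) was preincubated with biotinylated H3(1-18)K9me3 peptide (50 nM) in PBS pH 7.4, 0.01% Tween-20 for 30 min at room temperature, then with compounds for 30 min; binding was detected by AlphaScreen.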

[13] = biological target: Transient receptor potential cation channel subfamily V member 1 (Homo sapiens) (UniProt Q8NER1); assay: HTS Assay for Compounds that Act as Enhancers of the Vanilloid Receptor 1 (AID 488979); further: 0% is about no effect
How it was run: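 TRPV1-expressing cells loaded with Fluo-8 calcium dye; compounds added and calcium influx read kinetically for 3 min (agonist phase), then capsaicin at EC20 added and read 2 min more for enhancement. Fluorescence ex 480/em 520 nm.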

[14] = biological target: Thyrotropin receptor (Homo sapiens) (UniProt P16473); assay: qHTS Assay for Antagonists of the Thyroid Stimulating Hormone Receptor (AID 488980); further: series mostly up to about 58 µM; 0% is about no effect
How it was run: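 HEK293 cells transfected with human TSHR, suspended in HEPES-buffered HBSS with 70 uM RO 20-1724, were treated with compounds plus TSH at EC80 (4 nM final). cAMP was measured by competitive HTRF (cryptate anti-cAMP antibody, cAMP-d2 acceptor).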

[15] = biological target: Thyrotropin-releasing hormone receptor (Homo sapiens) (UniProt P34981); assay: qHTS for Small Molecule Agonists and Allosteric Enhancers of Human TRH Receptor: Validation Screen for Agonists (AID 493127;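 active means calcium activation more than 3 SD above the typical response in the agonist read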;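 further: intracellular calcium rise by fluo-8 fluorescence before TRH EC20 addition; 0% is about no effect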); conditions: TRH receptor agonist cell assay; at 2 µM; stronger effect = higher value
How it was run: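 Compounds are added by online pintool to dye-loaded TRHR cells while fluorescence is recorded every second. A rise in calcium signal during the agonist read marks activation; a later 10 nM TRH addition (EC20) serves the separate enhancer mode.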

[16] = biological target: Galactokinase (Homo sapiens) (UniProt P51570); assay: qHTS Validation Assay for Inhibitors of Human Galactokinase (GALK) (AID 493189); further: 0% is about no effect
How it was run: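 GALK (5 nM) with 35 uM ATP and 100 uM galactose in HEPES pH8.0, MgCl2, NaCl, DTT, BSA; 1 h at room temperature. Residual ATP read by Kinase-Glo Plus luminescence after 10 min.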

[17] = biological target: DNA dC->dU-editing enzyme APOBEC-3G (Homo sapiens) (UniProt Q9HC16); assay: qHTS for inhibitors of Vif-A3G interactions: Validation (AID 588379); further: 0% is about no effect
How it was run: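 Yellow fluorescence (Ex 488, Em 500-530) of Vif-coexpressing HeLa A3G-eYFP cells, scanned by Acumen cytometer, reports blocked A3G degradation. Cells plated at 700/well overnight at 37 deg C before compound addition, then a further overnight compound incubation at 37 deg C.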

[18] = system: Zika virus NS2B-NS3 protease; assay: Primary screen GU AMC qHTS for Zika virus inhibitors (AID 1347154);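 further: 0% = no-inhibitor control and -100% = no-enzyme control; nearly all actives have a fitted effect of over 70% in size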
How it was run: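 Unlinked Zika NS2B hydrophilic domain/NS3 protease domain noncovalent complex (25 nM final) in 10 mM Tris-HCl pH 8.0, 0.01% Tween 20, with AMC peptide substrate. Fluorescence (ex 340, em 450 nm) change over 15 min, room temperature; percent inhibition fitted to 4-parameter Hill equation.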

[19] = Confirmatory qHTS for small molecule stabilizers of the endoplasmic reticulum resident proteome: Secreted ER Calcium Modulated Protein (SERCaMP) assay (AID 1508628); further: series mostly up to about 76 µM; on the % scale 0 is the no-effect control and ±100 the full control effect; nearly all actives have a fitted effect of over 40% in size
How it was run: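 Reporter secretion upon ER calcium depletion (100 nM thapsigargin, 4 h, 37C) is measured as medium luminescence with coelenterazine, after 16 h compound pretreatment of SH-SY5Y-GLuc-SERCaMP cells; primary at three concentrations up to 38.3 uM, follow-up at 11 (up to 76.6 uM).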

M-phase phosphoprotein 8 (Homo sapiens), sequence (Q99549 whole entry, looked up): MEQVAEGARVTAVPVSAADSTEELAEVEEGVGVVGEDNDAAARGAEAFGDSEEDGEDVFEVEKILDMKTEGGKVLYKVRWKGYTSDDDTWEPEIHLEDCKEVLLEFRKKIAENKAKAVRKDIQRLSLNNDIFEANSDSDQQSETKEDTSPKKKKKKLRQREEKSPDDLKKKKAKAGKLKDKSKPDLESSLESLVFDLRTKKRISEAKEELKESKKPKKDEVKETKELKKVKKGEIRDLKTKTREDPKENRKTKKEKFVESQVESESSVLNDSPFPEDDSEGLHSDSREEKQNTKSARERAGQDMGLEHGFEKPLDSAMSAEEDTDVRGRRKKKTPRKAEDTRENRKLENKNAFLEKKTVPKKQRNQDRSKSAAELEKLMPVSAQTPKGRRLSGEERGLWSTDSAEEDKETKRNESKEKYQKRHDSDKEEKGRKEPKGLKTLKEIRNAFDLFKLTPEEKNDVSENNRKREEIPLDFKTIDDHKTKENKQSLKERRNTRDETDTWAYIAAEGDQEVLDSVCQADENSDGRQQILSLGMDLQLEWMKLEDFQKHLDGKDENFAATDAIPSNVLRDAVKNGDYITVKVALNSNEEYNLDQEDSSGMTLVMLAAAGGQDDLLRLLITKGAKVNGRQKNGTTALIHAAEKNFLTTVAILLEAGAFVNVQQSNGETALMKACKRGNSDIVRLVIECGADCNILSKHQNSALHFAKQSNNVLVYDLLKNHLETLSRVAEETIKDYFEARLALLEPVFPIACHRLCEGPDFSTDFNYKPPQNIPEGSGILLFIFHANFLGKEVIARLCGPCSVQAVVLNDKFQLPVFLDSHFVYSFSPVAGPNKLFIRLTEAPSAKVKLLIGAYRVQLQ
Transient receptor potential cation channel subfamily V member 1 (Homo sapiens), sequence (Q8NER1 whole entry, looked up): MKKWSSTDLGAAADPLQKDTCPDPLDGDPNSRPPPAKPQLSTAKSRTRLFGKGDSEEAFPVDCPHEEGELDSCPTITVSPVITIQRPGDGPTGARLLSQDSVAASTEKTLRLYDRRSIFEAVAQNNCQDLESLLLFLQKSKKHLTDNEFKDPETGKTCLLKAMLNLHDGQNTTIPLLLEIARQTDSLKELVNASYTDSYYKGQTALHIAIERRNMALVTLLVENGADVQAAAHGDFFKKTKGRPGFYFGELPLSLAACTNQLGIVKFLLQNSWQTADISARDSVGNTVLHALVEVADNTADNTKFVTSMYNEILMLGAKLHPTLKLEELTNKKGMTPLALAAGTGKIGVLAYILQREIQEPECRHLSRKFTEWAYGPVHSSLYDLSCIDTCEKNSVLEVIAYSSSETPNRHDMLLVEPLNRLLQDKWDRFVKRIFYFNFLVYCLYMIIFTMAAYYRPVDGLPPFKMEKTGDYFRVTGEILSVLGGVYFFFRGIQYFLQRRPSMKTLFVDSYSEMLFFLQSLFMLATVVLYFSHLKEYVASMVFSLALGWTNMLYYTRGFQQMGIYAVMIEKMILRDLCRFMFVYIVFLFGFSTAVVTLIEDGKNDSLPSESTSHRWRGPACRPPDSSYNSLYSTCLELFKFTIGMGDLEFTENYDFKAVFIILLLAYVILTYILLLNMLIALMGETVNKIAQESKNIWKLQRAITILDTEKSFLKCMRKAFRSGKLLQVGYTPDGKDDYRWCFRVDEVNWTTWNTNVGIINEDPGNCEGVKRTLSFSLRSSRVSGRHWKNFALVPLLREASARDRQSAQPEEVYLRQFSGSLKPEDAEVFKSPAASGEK
ATP-dependent DNA helicase Q1 (Homo sapiens), sequence (P46063 whole entry, looked up): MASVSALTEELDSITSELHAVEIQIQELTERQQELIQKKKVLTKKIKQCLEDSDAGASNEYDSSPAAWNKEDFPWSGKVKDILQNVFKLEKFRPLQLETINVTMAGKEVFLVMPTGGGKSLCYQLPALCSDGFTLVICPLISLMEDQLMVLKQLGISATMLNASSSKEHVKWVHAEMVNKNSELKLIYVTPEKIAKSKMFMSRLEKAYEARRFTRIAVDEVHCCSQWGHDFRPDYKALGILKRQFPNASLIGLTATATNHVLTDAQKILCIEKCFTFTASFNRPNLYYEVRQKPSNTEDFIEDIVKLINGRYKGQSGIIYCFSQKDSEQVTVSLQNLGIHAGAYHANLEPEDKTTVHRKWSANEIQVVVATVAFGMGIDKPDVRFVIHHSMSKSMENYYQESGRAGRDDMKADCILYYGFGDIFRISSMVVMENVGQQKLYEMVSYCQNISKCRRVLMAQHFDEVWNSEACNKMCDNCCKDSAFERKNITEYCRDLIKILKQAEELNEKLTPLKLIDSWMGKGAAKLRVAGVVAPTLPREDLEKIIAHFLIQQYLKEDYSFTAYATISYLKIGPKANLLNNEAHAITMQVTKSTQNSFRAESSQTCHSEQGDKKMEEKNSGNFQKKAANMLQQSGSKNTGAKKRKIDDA
Ferritin light chain (Equus caballus), sequence (P02791 2-175 limits assumed): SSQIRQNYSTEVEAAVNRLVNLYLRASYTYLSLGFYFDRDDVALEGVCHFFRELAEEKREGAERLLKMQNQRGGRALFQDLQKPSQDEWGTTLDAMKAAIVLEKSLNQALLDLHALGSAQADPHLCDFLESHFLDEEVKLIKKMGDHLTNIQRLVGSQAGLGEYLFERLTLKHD
RecQ-like DNA helicase BLM (Homo sapiens), sequence (P54132 whole entry, looked up): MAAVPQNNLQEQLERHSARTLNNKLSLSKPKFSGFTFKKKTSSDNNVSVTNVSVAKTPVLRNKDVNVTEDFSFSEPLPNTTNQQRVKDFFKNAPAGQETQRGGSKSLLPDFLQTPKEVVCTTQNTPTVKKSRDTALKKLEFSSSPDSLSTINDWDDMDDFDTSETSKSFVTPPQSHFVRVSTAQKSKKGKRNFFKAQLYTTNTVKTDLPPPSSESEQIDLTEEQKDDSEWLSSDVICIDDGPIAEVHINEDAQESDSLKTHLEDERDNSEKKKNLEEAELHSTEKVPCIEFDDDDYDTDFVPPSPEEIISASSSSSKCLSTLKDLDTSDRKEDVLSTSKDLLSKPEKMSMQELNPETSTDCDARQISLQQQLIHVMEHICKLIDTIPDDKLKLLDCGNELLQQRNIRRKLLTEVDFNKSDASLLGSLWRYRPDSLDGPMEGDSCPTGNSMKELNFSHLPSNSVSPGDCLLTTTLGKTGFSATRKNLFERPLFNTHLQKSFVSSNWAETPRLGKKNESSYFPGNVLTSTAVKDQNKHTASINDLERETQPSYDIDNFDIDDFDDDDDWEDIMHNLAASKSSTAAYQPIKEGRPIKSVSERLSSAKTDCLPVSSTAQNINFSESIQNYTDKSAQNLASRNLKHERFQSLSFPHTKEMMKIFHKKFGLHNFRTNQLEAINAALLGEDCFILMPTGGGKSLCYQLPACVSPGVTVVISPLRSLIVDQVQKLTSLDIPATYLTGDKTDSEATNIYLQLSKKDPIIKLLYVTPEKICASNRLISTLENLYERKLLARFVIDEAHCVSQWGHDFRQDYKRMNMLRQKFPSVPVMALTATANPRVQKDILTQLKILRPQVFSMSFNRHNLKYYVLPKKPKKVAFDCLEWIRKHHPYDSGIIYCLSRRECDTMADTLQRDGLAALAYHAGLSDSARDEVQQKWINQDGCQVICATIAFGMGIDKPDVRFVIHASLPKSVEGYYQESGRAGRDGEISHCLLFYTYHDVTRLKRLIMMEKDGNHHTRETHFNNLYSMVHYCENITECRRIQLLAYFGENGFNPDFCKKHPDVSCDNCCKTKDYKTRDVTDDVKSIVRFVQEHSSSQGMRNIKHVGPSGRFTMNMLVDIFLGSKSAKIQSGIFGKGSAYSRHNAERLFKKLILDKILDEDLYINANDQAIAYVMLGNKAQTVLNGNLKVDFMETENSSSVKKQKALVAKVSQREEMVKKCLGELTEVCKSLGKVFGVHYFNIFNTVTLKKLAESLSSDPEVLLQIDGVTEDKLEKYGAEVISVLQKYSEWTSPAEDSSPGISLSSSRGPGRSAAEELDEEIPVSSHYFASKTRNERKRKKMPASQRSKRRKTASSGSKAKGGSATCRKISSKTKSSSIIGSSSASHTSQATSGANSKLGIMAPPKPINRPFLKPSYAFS
Galactokinase (Homo sapiens), sequence (P51570 whole entry, looked up): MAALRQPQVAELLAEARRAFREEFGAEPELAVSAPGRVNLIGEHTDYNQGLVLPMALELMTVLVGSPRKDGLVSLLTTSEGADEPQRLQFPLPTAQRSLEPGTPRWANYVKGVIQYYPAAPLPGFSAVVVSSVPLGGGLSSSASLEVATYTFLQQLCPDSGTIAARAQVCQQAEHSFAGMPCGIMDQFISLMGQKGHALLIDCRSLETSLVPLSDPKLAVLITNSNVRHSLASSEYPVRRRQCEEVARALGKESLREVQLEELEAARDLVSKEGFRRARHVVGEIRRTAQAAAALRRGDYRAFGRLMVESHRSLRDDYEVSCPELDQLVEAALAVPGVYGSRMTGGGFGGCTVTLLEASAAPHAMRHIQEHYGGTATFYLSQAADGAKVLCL
Thyrotropin-releasing hormone receptor (Homo sapiens), sequence (P34981 whole entry, looked up): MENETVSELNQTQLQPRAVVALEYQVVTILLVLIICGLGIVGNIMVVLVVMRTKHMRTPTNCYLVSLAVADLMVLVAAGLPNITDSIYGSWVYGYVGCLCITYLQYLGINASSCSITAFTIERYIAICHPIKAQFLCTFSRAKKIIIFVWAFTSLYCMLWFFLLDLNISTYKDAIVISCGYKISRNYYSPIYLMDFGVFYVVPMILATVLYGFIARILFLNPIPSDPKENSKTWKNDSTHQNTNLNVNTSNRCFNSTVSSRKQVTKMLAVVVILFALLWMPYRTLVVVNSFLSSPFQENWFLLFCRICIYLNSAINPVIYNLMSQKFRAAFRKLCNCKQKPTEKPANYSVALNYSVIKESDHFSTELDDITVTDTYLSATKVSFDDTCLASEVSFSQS

CN1CCN(c2ccc3ccccc3n2)CC1
inactive: Potency [1] | Potency [2] | Potency [3] | Potency [4] | outcome [5] | outcome [6] | Potency [7] | Potency [8] | Potency [9] | Potency [10] | Potency [11] | Potency [12] | outcome [13] | outcome [14] | activation [15] 1.56% | outcome [16] | Potency [17] | Potency [18] | Potency [19]
